PAFAH2 FP inh = inhibitors of human PAFAH2. hit rate 0.99% among 340,000. inhibition, % at 3.39 µM. recombinant PAFAH2, FP-rhodamine activity probe, fluorescence polarization;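 active = inhibition above the mean over all tested compounds plus 3 SD, cut at about 30% in these data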;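 also: inhibitors block probe labeling of enzyme so polarization drops; 0% = enzyme with DMSO and 100% = wells lacking PAFAH2 protein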
PAFAH1B3 FP inh = blocks human PAF acetylhydrolase 1B catalytic subunit 3. inhibition, % at 3.39 µM. Q15102. hit rate 0.28% among 340,000. AID 492972. recombinant PAFAH1B3, FP-rhodamine probe, fluorescence polarization;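 active = inhibition above the screen-wide average of all tested compounds plus 3 SD, cut at about 25% in these data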;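 also: 0% = enzyme with DMSO only and 100% = wells lacking PAFAH1B3 protein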
Target sequence (Q15102 whole entry, looked up): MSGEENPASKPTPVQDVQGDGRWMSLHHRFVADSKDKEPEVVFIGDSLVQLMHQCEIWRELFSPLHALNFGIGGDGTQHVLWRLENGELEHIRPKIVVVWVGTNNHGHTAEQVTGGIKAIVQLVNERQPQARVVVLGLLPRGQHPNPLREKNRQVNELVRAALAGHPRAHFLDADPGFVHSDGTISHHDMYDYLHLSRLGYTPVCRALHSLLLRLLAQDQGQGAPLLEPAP
PME-1 primary = PME-1 (human) inhibition; recombinant PME-1, FP-Rh probe fluorescence polarization; inhibition, % at 5.9 µM; hit rate 0.53% among 320,000; AID 2130;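 active = inhibition above the campaign mean of all compounds plus 3 SD, cut at about 26% in these data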;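 also: competitive labeling of PME-1 active site by serine hydrolase directed probe; 0% = PME-1 with DMSO and 100% = wells lacking PME-1 enzyme; inhibitors block probe labeling so polarization falls and inhibition rises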
PAFAH1B2 inh = inhibitors of human PAFAH1B2 | inhibition, % at 3.39 µM | recombinant PAFAH1B2, FP-rhodamine activity probe, fluorescence polarization | hit rate 1.2% among 340,000 | P68402 | AID 492953;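 active = inhibition above the mean of all tested compounds plus 3 SD, cut at about 24% in these data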;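 also: 0% = enzyme with DMSO and 100% = wells lacking PAFAH1B2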
Target sequence (P68402 whole entry, looked up): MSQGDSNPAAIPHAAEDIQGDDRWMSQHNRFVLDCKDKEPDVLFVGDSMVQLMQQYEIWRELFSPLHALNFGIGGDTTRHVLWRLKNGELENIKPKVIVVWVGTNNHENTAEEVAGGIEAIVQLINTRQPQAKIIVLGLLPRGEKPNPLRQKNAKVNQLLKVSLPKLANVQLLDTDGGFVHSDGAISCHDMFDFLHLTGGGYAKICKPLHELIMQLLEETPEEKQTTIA
Fam108B inh = counter-screen for RBBP9 inhibitors: inhibitors of mouse Fam108B; hit rate 0.33% among 300,000; inhibition, % at 9.51 µM; AID 1947; recombinant Fam108B, FP-Rh probe fluorescence polarization;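 active = inhibition above the screen mean inhibition plus 3 SD, computed separately per campaign, cut at about 18% in these data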;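 also: inhibitors lower polarization as less probe binds the enzyme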
pPAFAH FP inh = pPAFAH (human) enzyme inhibition; recombinant pPAFAH, FP-rhodamine probe fluorescence polarization; inhibition, % at 3.39 µM; hit rate 1.5% among 330,000; AID 463082;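 active = inhibition above the mean inhibition across the screen plus 3 SD, cut at about 25% in these data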;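 also: inhibitors block binding of the rhodamine activity-based probe so polarization drops; 0% = enzyme with DMSO and 100% = wells lacking pPAFAH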
* = called active by the depositor; . = no result shown. An excerpt weighted towards active compounds, which were near 2.8% of everything screened.

SMILES	PAFAH2 FP inh	PAFAH1B3 FP inh	PME-1 primary	PAFAH1B2 inh	Fam108B inh	pPAFAH FP inh
O=C1NN(c2ccc(Cl)c(Cl)c2)C(=O)/C1=C/c1cccc(OC(=O)c2cccs2)c1	.	.	37*	.	4	57*
O=C(NCc1ccc(F)cc1)C(c1ccccc1)c1ccccc1	-4	3	-5	-1	-5	-3
O=C(COC(=O)/C=C/c1ccccc1[N+](=O)[O-])NC1CCS(=O)(=O)C1 (centres undefined)	5	1	1	0	-3	9
O=C(COc1ccc2c(-c3ccccc3)cc(=O)oc2c1)N[C@@H](Cc1c[nH]c2ccc(O)cc12)C(=O)O	-2	5	4	63*	0	16
CC(C)(C)c1ccc(OCC(O)CN2CCc3ccccc3C2)cc1 (centres undefined)	.	.	0	.	-1	1
N#Cc1nc(COc2cccc(Cl)c2)oc1NCc1ccncc1	7	-2	0	3	2	1
CCc1cc(C(=O)Cc2ccc(F)cc2)c(O)cc1O	-6	-3	1	10	1	-9
CC1=C(C)C(=O)C(N2CCOCC2)=CC1=O	-3	0	.	2	.	.
O=C(N/N=C/c1ccc(O)cc1O)c1ccc(NC(=O)C2CCCCC2)cc1	-12	37*	19	33*	18	23
CCOc1ccc(N(CC(=O)NCCSCc2ccccc2)S(=O)(=O)c2ccccc2)cc1	1	-3	-6	3	-6	28*
NC(=S)NN=CCn1cc([N+](=O)[O-])c(=O)[nH]c1=O	-1	12	.	6	.	.
Cc1ccc(SCCC(=O)OCn2nnc3ccccc3c2=O)cc1	3	2	9	22	4	13
S=c1[nH]nc(Cc2ccccc2)n1-c1ccccc1	0	2	0	16	-1	-8
COc1cccc(/C=C/C(=O)OCC(=O)NC(=O)NC2CCCC2)c1	20	8	0	5	.	0
COc1cc(-c2nc3ccc(C)cn3c2NCc2ccccc2)ccc1-c1cccc(Cl)c1	2	6	.	0	.	30*
CC(C)(C)NC(=O)COC(=O)/C=C/c1ccccc1[N+](=O)[O-]	29	5	0	0	2	32*
CCNc1c(NC(=O)COc2ccc(Cl)cc2)c(=O)oc2ccccc12	11	6	3	5	-2	6
CC1CCN(C(=S)c2ccc(N(C)C)cc2)CC1	0	12	0	0	-2	3
O=C(O)c1ccc2oc(=O)c(S(=O)(=O)c3ccc(F)cc3)cc2c1	45*	-3	-1	32*	7	-2
O=c1c2ccccc2nc(N/N=C/c2ccc(O)cc2)n1O	3	6	-9	0	1	5
CS(=O)(=O)c1ccc(C(=O)OCC(=O)Nc2cccc(S(=O)(=O)N3CCCC3)c2)cc1	-2	3	-2	-1	3	-2
CC(=O)Nc1ccc(NC(=O)CCn2c(=O)oc3ccccc32)cc1	10	-1	-1	12	2	26*
CC(C)N=c1scc(-c2cccs2)n1/N=C/c1ccc(O)c(O)c1O	1	5	14	0	-10	68*
O=C(C1CCN(S(=O)(=O)c2ccccc2F)CC1)N1CCN(Cc2ccc3c(c2)OCO3)CC1	2	7	5	4	.	-1
CC(C(=O)O)N1C(=O)C2C3CC(C2C1=O)C1C(c2ccccc2)c2sc(=O)[nH]c2SC31 (centres undefined)	3	1	-1	55*	3	1
SMILES	PAFAH2 FP inh	PAFAH1B3 FP inh	PME-1 primary	PAFAH1B2 inh	Fam108B inh	pPAFAH FP inh
CCOc1cc(/C=N/NC(=O)c2cccc([N+](=O)[O-])c2)ccc1OS(=O)(=O)c1ccccc1	-22	-11	41*	5	9	-5
COc1ccc([N+](=O)[O-])cc1NC(=S)NC(C)=O	7	8	3	4	2	3
COc1cccc(CC(=O)OC(C)C(=O)Nc2ncc(Cl)cc2Cl)c1 (centres undefined)	-2	9	3	4	7	9
COc1ccccc1NC(=O)COC(=O)/C=C/c1ccccc1[N+](=O)[O-]	12	8	11	3	-1	26*
COc1ccc(CNC(=O)CCSCc2cccc(F)c2)cc1	5	7	-5	8	-4	27*
COc1ccc(NC(=O)CC2Nc3cc(C)c(C)cc3NC2=O)c([N+](=O)[O-])c1 (centres undefined)	-1	-5	11	7	2	26*
CCC(O)C1CCN(Cc2cn(Cc3ccccc3)nc2-c2cc3ccccc3o2)CC1 (centres undefined)	-7	5	3	0	-2	28*
CCn1nnc2cc(C(=O)NCC(c3ccccc3OC)N(C)C)ccc21 (centres undefined)	-10	-4	0	0	-1	-1
COc1ccc(NC(=O)CCN2CCN(S(=O)(=O)c3ccc(Cl)cc3)CC2)cc1	6	-2	2	25*	0	-6
COC/C=C/C1=CC2=CC(=O)C(C)(OC(=O)c3cnc4ccccc4n3)C(=O)C2=CN1C1CC1 (centres undefined)	-1	1	-3	6	3	-3
Cc1ccc(S(=O)(=O)c2nc(S(=O)(=O)c3ccccc3)sc2N2CCN(C)CC2)cc1	0	5	0	0	-1	31*
Cc1ccc(CC(=O)OCC(=O)NC2CCCC(C)C2C)cc1C (centres undefined)	39*	10	4	4	-2	29*
CCCCn1c(NS(=O)(=O)c2ccc(C)cc2)c(S(=O)(=O)c2ccccc2)c2nc3ccccc3nc21	49*	72*	5	34*	1	4
C/C(=N/NC(=O)CN1CCN(S(=O)(=O)c2ccc(Br)cc2)CC1)c1ccco1	4	4	8	27*	-2	3
CN1CSC2=C(C#N)C(c3cccc(OCc4ccccc4)c3)CC(=O)N2C1 (centres undefined)	32*	7	-10	7	4	16
CC(C(=O)N1CCc2ccccc21)N1CCN(S(=O)(=O)c2ccc3c(c2)OCCCO3)CC1 (centres undefined)	-2	6	.	-3	.	.
O=C(COC(=O)C12CC3CC(CC(O)(C3)C1)C2)Nc1ccccc1OC(F)F	21	5	4	8	3	4
CCn1c(=O)c(C(=O)NCc2ccccc2)c(O)c2ccccc21	-3	8	-1	2	-2	5
COc1ccc(OC)c(NC(=O)Nc2nnc(N3CCC(C)CC3)s2)c1	6	4	29*	10	2	16
CCCCN(C(=O)c1ccc(-c2ccc(Cl)cc2)o1)c1c(N)n(CCC)c(=O)[nH]c1=O	1	1	3	-3	.	19

High-throughput results deposited in PubChem by The Scripps Research Institute Molecular Screening Center.
